Sampled rows, rich in hits. Any-hit rate of the full collection: about 6.7%.
Pf Dd2 growth – inhibitors of Plasmodium falciparum Dd2 growth | P. falciparum Dd2 growth, SYBR Green, 72 h; active compounds read low | activity change, % at 10 µM | hit rate 2.3% among 94,000; in the data active means activity change below about -80%; inconclusive means no clear call, values can overlap the other calls
T cruzi growth-1 – blocks T. cruzi growth in NIH3T3 culture; T. cruzi beta-gal in NIH3T3, GalScreen luminescence, 90 h; inhibition, % at 8.34 µM; hit rate 5.9% among 77,000; AID 624255;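 active means mean inhibition above about 93%, with at least 55% of replicates each passing it, limit read from the data, passing the limit was not always enough; inconclusive means only one of those two conditions holds; inactive means neither condition holds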
C diff HTS – inhibitors of Clostridium difficile growth; Clostridium difficile clinical isolate growth, OD600, 24 h; active compounds read low; growth activity, negative = inhibition, % at 16 µg/mL (by protocol); hit rate 0.25% among 86,000;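 active means mean growth activity at or below -80% and every replicate also at or below -80%; inconclusive means mean at or below -80% but some replicate above -80%; inactive means mean growth activity above -80%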;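 further: 0% = DMSO wells and -100% = levofloxacin 16 µg/mL wells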
T cruzi growth-2 – inhibitors of T. cruzi proliferation; shares compounds with T cruzi growth-1; T. cruzi beta-gal in NIH3T3, GalScreen luminescence, 90 h; inhibition, % at 8.35 µM; hit rate 72% among 5,600;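 active means mean replicate inhibition above about 95% and at least 55% of replicates individually reaching it, limit read from the data; inconclusive means only one of the two criteria is met; inactive means neither criterion is met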
T cruzi growth-3 – blocks T. cruzi growth in NIH3T3 host cells; shares compounds with T cruzi growth-1; T. cruzi beta-gal in NIH3T3, GalScreen luminescence, 90 h; inhibition, % at 2.09 µM; hit rate 21% among 5,600; AID 651740;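 active means mean inhibition above about 95%, with at least 55% of replicates also reaching it, limit read from the data; inconclusive means meets just one of the two conditions; inactive means meets neither condition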;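 further: plate controls were neutral control median for no effect and positive control median for full effect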
NIH3T3 tox – NIH/3T3 (mouse) viability loss. NIH/3T3 viability, CellTiter-Glo ATP luminescence, 90 h. hit rate 14% among 5,600. cytotoxicity (signal decrease), % at 8.35 µM. shares compounds with T cruzi growth-1;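 active means mean signal decrease across replicates above about 35% based on untreated-well scatter, with enough replicates individually passing, limit read from the data; inconclusive means no rule stated though some were filed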;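 further: 0% = median of neutral control wells and 100% = median of positive control wells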
NIH3T3 tox 2 – cytotoxicity in mouse NIH/3T3 fibroblasts; shares compounds with T cruzi growth-1; NIH/3T3 viability, CellTiter-Glo ATP luminescence, 90 h; inhibition, % at 24.9 µM; hit rate 56% among 5,600;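 active means mean loss of cell viability signal at or above a set limit, and enough replicates individually reaching it; inconclusive means meets only the mean limit or only the replicate share; inactive means meets neither condition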;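 further: 0% = median of neutral control wells and 100% = median of positive control wells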
An asterisk follows results filed as active; ? = inconclusive; · = not tested or not shown.

SMILES | Pf Dd2 growth | T cruzi growth-1 | C diff HTS | T cruzi growth-2 | T cruzi growth-3 | NIH3T3 tox | NIH3T3 tox 2
COc1ccc(S(=O)(=O)Nc2ccc3c(c2)C(=O)N([C@@H](C)CO)C[C@H](C)[C@@H](CN(C)S(C)(=O)=O)OCCCC[C@@H](C)O3)cc1 | -21.3 | 49.3 | 8.7 | · | · | · | ·
O=C(CN1CCOCC1)N1CCCCN2[C@H](CO)[C@H](c3ccc(/C=C/c4ccccc4)cc3)[C@H]2C1 | -70.5 | 99.9* | -4.8 | 96.6* | 62.3 | 24.5 | 105.1*
C[C@@H]1CN([C@@H](C)CO)S(=O)(=O)c2ccc(C#Cc3ccc(F)cc3)cc2O[C@@H]1CN(C)C(=O)NC1CCCC1 | -45.2 | 115.4* | -3.7 | 101.1* | 87.5 | -19.4 | 74.0*
COc1ccc(NC(=O)Nc2ccc3c(c2)C(=O)N([C@@H](C)CO)C[C@@H](C)[C@H](CN(C)S(=O)(=O)c2c(C)noc2C)OCCCC[C@@H](C)O3)cc1 | -16.8 | -69.9 | -2.2 | · | · | · | ·
CCC(=O)N1C[C@@H](C)[C@@H](OC)CN(C)C(=O)c2ccc(NC(=O)c3cnccn3)cc2OC[C@@H]1C | 2.7 | -51.0 | · | · | · | · | ·
C/C=C/c1cnc2c(c1)C(=O)N([C@H](C)CO)C[C@@H](C)[C@@H](CN(C)Cc1ccc(F)cc1)O2 | -21.6 | 118.6* | 5.9 | ? | -20.9 | -4.5 | ?
C[C@H]1CN([C@@H](C)CO)C(=O)c2cc(NC(=O)C3CCCCC3)ccc2O[C@@H]1CN(C)S(=O)(=O)c1cn(C)cn1 | 3.2 | -25.9 | -1.1 | · | · | · | ·
COc1ccc2c3c(n(C)c2c1)[C@@H](CO)N(Cc1ccncc1)CC31CCN(C(=O)C2CCCCC2)CC1 | -58.7 | · | -0.5 | · | · | · | ·
C[C@H](CO)N1C[C@H](C)[C@@H](CN(C)S(=O)(=O)c2ccc(Cl)cc2)Oc2c(NC(=O)CCCCCC(=O)Nc3ccccc3N)cccc2C1=O | ? | 102.9* | -8.9 | 109.3* | 88.4 | -5.0 | 1.6
N#C[C@@H]1[C@H](c2ccc(C3=CCCCC3)cc2)[C@H](CO)N1C(=O)c1cccc(F)c1 | 10.0 | ? | -17.9 | 107.3* | 79.7 | 12.0 | 24.3*
C[C@@H]1CCCCO[C@H](CN(C)C(=O)c2ccccc2)[C@@H](C)CN([C@H](C)CO)C(=O)c2cc(NC(=O)CCCN(C)C)ccc2O1 | · | 18.8 | -0.8 | · | · | · | ·
CCCNC(=O)N1CC2(CCN(Cc3cccnc3)CC2)c2c(n(C)c3cc(OC)ccc23)[C@H]1CO | -54.6 | · | 5.2 | · | · | · | ·
O=C(c1ccncc1)N1CC2(C1)[C@H](c1ccccc1)[C@@H](CO)N2CC1CCOCC1 | 15.0 | · | -5.7 | · | · | · | ·
O=S(=O)(N[C@H]1CC[C@H](CCn2cc(C3(O)CCCC3)nn2)O[C@@H]1CO)c1ccccc1 | -4.9 | -27.4 | -2.5 | · | · | · | ·
CC(C)C#Cc1ccc2c(c1)O[C@H](CN(C)Cc1ccncc1)[C@@H](C)CN([C@H](C)CO)S2(=O)=O | -67.9 | ? | 1.2 | 98.8* | 101.0* | 56.5* | 102.6*
C[C@H](CO)N1C[C@H](C)[C@@H](CN(C)S(=O)(=O)c2cccs2)Oc2c(NC(=O)Nc3ccc(C(F)(F)F)cc3)cccc2C1=O | -26.5 | 103.6* | -5.0 | 82.4 | 19.8 | 10.7 | 57.3*
C/C=C/c1ccc([C@H]2[C@H](CO)N3CCCCN(C(=O)Nc4ccc(F)cc4)C[C@@H]23)cc1 | -4.5 | 89.9 | 43.7 | · | · | · | ·
C[C@@H]1CN([C@H](C)CO)C(=O)c2c(c3ccccc3n2C)-c2ccccc2CO[C@@H]1CN(C)Cc1ccc(C(F)(F)F)cc1 | -62.0 | · | 14.5 | · | · | · | ·
CCCNC(=O)Nc1ccc2c(c1)C(=O)N(C)C[C@@H](OC)[C@H](C)CN(Cc1ccccc1)[C@@H](C)CO2 | · | 28.9 | · | · | · | · | ·
O=C(C[C@H]1C[C@H]2c3cc(NS(=O)(=O)c4ccc(F)cc4)ccc3O[C@H]2[C@H](CO)O1)N1CCc2ccccc2C1 | -37.2 | 109.5* | 6.1 | 84.7 | 26.1 | -6.5 | 6.9
O=C(NCC[C@@H]1CC[C@H](NC(=O)C2CCCC2)[C@@H](CO)O1)c1cc(Cl)cc(Cl)c1 | -6.9 | · | -6.6 | · | · | · | ·
C[C@H]1CCCCO[C@H](CN(C)Cc2ccc3c(c2)OCO3)[C@@H](C)CN([C@@H](C)CO)C(=O)c2cc(NC(=O)Nc3ccccc3)ccc2O1 | -74.7 | 80.8 | 10.8 | · | · | · | ·
C[C@@H]1CN([C@H](C)CO)C(=O)Cc2cc(NC(=O)Cc3cn(C)c4ccccc34)ccc2O[C@H]1CN(C)Cc1ccc(-c2ccccc2)cc1 | -18.4 | 83.4 | 2.4 | · | · | · | ·
CO[C@H]1CN(C)C(=O)c2cc(NS(=O)(=O)c3ccc(C)cc3)ccc2OC[C@@H](C)N(Cc2nccs2)C[C@H]1C | -30.8 | 107.1* | 20.9 | 104.0* | 24.6 | -3.3 | 40.3*
COc1ccc(NC(=O)N(C)C[C@H]2OCCCC[C@@H](C)Oc3ccc(NC(=O)c4ccccc4)cc3C(=O)N([C@@H](C)CO)C[C@H]2C)cc1 | -61.7 | 90.8 | 0.2 | · | · | · | ·
SMILES | Pf Dd2 growth | T cruzi growth-1 | C diff HTS | T cruzi growth-2 | T cruzi growth-3 | NIH3T3 tox | NIH3T3 tox 2
C[C@@H]1CN([C@@H](C)CO)S(=O)(=O)c2ccc(C#CCC3CCCC3)cc2O[C@@H]1CN(C)C(=O)CC1CC1 | -47.8 | 119.9* | 14.5 | 88.7 | 93.9 | 24.9 | 106.5*
O=C(C1CCOCC1)N1[C@H](CO)[C@H](c2ccccc2)C12CN(Cc1cncnc1)C2 | 20.0 | · | 11.0 | · | · | · | ·
N#C[C@H]1[C@@H](c2ccc(-c3cccnc3)cc2)[C@@H](CO)N1C(=O)Nc1ccc(F)cc1 | -22.2 | 105.5* | 28.0 | 108.4* | 55.9 | -30.4 | -7.6
O=C(NC1CCCC1)N1CCCCN2[C@H](CO)[C@H](c3ccc(-c4ccccc4)cc3)[C@H]2C1 | -19.7 | 104.0* | 2.8 | 84.4 | 86.2 | 2.5 | 103.6*
O=C(c1cnccn1)N1CC[C@@H]2[C@H](CO)Nc3ccc(-c4ccccc4F)cc3[C@@H]21 | -28.0 | 97.2 | -9.5 | · | · | · | ·
C[C@H]1CN([C@@H](C)CO)C(=O)c2cc(C#CCc3ccccc3)cnc2O[C@H]1CN(C)Cc1cccnc1 | -35.9 | 40.6 | -12.2 | · | · | · | ·
CC(C)c1cn(CC[C@@H]2CC[C@H](NC(=O)C3CCOCC3)[C@@H](CO)O2)nn1 | -58.2 | · | -4.5 | · | · | · | ·
C[C@H](O)C#Cc1ccc2c(c1)O[C@@H](CN(C)C(=O)Nc1ccccc1)[C@@H](C)CN([C@H](C)CO)S2(=O)=O | -37.4 | 64.4 | 5.3 | · | · | · | ·
Cc1noc(C)c1NC(=O)Nc1ccc2c(c1)C(=O)N([C@@H](C)CO)C[C@H](C)[C@H](CN(C)Cc1ccncc1)OCCCC[C@H](C)O2 | 6.4 | -26.0 | -3.5 | · | · | · | ·
C[C@H]1CN([C@@H](C)CO)S(=O)(=O)c2ccc(-c3ccccc3)cc2O[C@@H]1CN(C)Cc1ccccc1 | -58.4 | 80.2 | 37.9 | · | · | · | ·
O=C(Nc1ccc(F)cc1)N[C@@H]1CC[C@@H](CCNS(=O)(=O)c2cccc(Cl)c2)O[C@@H]1CO | 18.6 | -11.0 | -7.6 | · | · | · | ·
COc1cccc(S(=O)(=O)N(C)C[C@H]2OCc3cn(nn3)CCCC(=O)N([C@H](C)CO)C[C@@H]2C)c1 | 22.6 | ? | -1.8 | 17.1 | 20.8 | 10.1 | -4.6

Screening results: PubChem, Broad Institute
